Data published in PubChem BioAssay (Tox21).
Where “and” joins values, the source holds several entries; their conditions need not be identical. Equal values may be shown once. Inconclusive results are not listed. Calls of active or inactive are those of the source. Unless noted, the call rests on the fitted dose curve; in most records, active means well fitted curve in the direction sought with a large enough effect in the repeat runs; inconclusive means weak or mixed curves; inactive means flat fitted curve, though single readings scatter.

Tests used:
[1] = qHTS assay to test for compound auto fluorescence at 535 nm (green) in HEK293 cells (AID 720680)
[2] = qHTS assay to test for compound auto fluorescence at 460 nm (blue) in HEK293 cell free culture (AID 720681)
Outline: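 Blue fluorescence (Ex 405/Em 460 nm, triamterene-equivalent) was read immediately after pin transfer of compound or DMSO into medium (DMEM, 10% FBS) without cells.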

[3] = qHTS assay to test for compound auto fluorescence at 535 nm (green) in HEK293 cell free culture (AID 720682)
Outline: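 DMEM + 10% FBS, cell-free; cpd or DMSO pinned in; Ex485/Em535 read; output as fluorescein-equivalent signal.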

[4] = qHTS assay to test for compound auto fluorescence at 590 nm (red) in HEK293 cell free culture (AID 720683)
Outline: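 Red-channel autofluorescence of compounds in culture medium (DMEM, 10% FBS), no cells, measured at 540/590 nm. Rose Bengal sodium is the reference fluorophore for equivalence.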

[5] = qHTS assay to test for compound auto fluorescence at 590 nm (red) in HepG2 cell free culture (AID 720684)
Outline: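 Plate contents were MEM with 10% FBS plus test compound or DMSO, no cells. Fluorescence was recorded with 540 nm excitation and 590 nm emission.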

[6] = qHTS assay to test for compound auto fluorescence at 535 nm (green) in HepG2 cell free culture (AID 720686)
[7] = qHTS assay to test for compound auto fluorescence at 460 nm (blue) in HepG2 cells (AID 720687)
Outline: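 Blue-channel autofluorescence (Ex/Em 405/460 nm, triamterene-equivalent) was measured after 1 hr compound exposure at 37 C, 5% CO2. Cells were HepG2, plated overnight at 37 C in MEM plus 10% FBS.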

[8] = target: Glucocorticoid receptor (Homo sapiens) (UniProt P04150); experiment: qHTS assay to identify small molecule agonists of the glucocorticoid receptor (GR) signaling pathway (AID 720691; active means well fitted activation curve with a large enough effect in the signal ratio in the repeat runs, not every such curve was filed as active; the % refers to the signal ratio)
Outline: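 GR-bla HeLa cells carrying a GRE-driven beta-lactamase reporter, exposed to compounds for 18 h at 37 C. Reporter activation read as fluorescence after 2 h with LiveBLAzer B/G FRET substrate at room temperature.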

[9] = target: Glucocorticoid receptor (Homo sapiens) (UniProt P04150); experiment: qHTS assay to identify small molecule antagonists of the glucocorticoid receptor (GR) signaling pathway (AID 720692; active means well fitted inhibition curve with a large enough effect in the signal ratio in the repeat runs, not every such curve was filed as active; the % refers to the signal ratio; further: potency means the concentration at half of the fitted maximal effect)
Outline: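 GR-bla HeLa cells carrying a GRE-driven beta-lactamase reporter received compound after 4 h plating, then dexamethasone (5 nM final). After 18 h at 37C, the FRET substrate was loaded for 2 h at room temperature and fluorescence read.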

[10] = qHTS assay to test for compound auto fluorescence at 460 nm (blue) in HepG2 cell free culture (AID 720685)
Outline: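 Compound (23 nL) or DMSO pinned into cell-free MEM with 10% FBS; blue fluorescence read at 405/460 nm excitation/emission, expressed as auto-fluorescence equivalency to triamterene.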

Measured: Potency

Chain of Glucocorticoid receptor (Homo sapiens) (P04150 whole entry, looked up): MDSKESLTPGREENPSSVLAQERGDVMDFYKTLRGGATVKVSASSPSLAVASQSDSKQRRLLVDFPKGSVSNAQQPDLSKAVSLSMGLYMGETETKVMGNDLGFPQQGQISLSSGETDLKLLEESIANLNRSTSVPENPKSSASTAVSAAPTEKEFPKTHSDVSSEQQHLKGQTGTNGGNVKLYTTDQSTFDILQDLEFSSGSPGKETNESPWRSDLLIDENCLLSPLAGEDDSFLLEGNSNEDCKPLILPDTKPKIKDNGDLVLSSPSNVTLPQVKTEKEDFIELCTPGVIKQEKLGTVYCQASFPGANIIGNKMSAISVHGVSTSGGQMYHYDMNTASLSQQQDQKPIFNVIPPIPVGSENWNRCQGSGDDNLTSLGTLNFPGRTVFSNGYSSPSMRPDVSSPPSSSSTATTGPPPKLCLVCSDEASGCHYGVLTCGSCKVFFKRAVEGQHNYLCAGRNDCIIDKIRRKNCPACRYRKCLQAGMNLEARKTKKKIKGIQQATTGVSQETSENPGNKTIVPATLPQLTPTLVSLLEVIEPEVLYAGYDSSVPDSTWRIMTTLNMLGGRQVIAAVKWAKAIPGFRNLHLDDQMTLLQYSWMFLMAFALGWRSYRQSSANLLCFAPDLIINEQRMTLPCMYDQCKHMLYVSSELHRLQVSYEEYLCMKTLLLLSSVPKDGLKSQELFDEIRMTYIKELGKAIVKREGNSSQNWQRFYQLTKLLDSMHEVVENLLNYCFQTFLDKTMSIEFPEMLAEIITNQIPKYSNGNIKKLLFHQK

Cc1cnc[nH]1
not listed: [10]
inactive: all other assays above

CCCCC(=O)Cl
not listed: [6]
inactive: all other assays above

C[N+](=O)[O-]
not listed: [9] | [10]
inactive: all other assays above

OCCBr
not listed: [10]
inactive: all other assays above

C#CCN1C(=O)COc2cc(F)c(N3C(=O)C4=C(CCCC4)C3=O)cc21
not listed: [10]
inactive: all other assays above

ClC(Br)Br
not listed: [6]
inactive: all other assays above

CN(C)CCc1ccc(O)cc1
not listed: [8] | [9] | [10]
inactive: all other assays above

Oc1c(Cl)cccc1Cl
inactive: [1] | [2] | [3] | [4] | [5] | [7]

C[C@]1(O)CC[C@H]2[C@@H]3CCC4=CC(=O)CC[C@]4(C)[C@@]3(F)[C@@H](O)C[C@@]21C
active: [9] 1.51 µM and 620 nM
not listed: [6]
inactive: all other assays above

CCCSP(=S)(OCC)Oc1ccc(Cl)cc1Cl (stereo not drawn)
not listed: [10]
inactive: all other assays above

COC(C)(C)C
not listed: [8] | [9] | [10]
inactive: all other assays above

COc1cc(OC)nc(NC(=O)NS(=O)(=O)c2ncccc2C(=O)N(C)C)n1
not listed: [9] | [10]
inactive: all other assays above

ClCC(Cl)(Cl)Cl
not listed: [10]
inactive: all other assays above

N#CCNCC#N
not listed: [8] | [9] | [10]
inactive: all other assays above

BrCCCCCCBr
not listed: [10]
inactive: all other assays above

O=c1oc2ccccc2c(O)c1C1CCCc2ccccc21 (stereo not drawn)
not listed: [6]
inactive: all other assays above

OC(Cn1cncn1)(c1ccc(F)cc1)c1ccccc1F (stereo not drawn)
not listed: [8] | [9] | [10]
inactive: all other assays above

c1coc(-c2nc3ccccc3[nH]2)c1
not listed: [10]
inactive: all other assays above

Nc1ccccc1Cl
not listed: [10]
inactive: all other assays above

CC1CCCCC1NC(=O)Nc1ccccc1 (stereo not drawn)
not listed: [10]
inactive: all other assays above

CCC(Cl)[N+](=O)[O-] (stereo not drawn)
not listed: [6] | [10]
inactive: all other assays above

CNC(=O)Oc1cccc(C(C)C)c1
not listed: [5]
inactive: all other assays above

O=C(Oc1ccc(Br)cc1)N1CCN2CCC1CC2
not listed: [6] | [10]
inactive: all other assays above

CCCCCCI
inactive: [1] | [2] | [3] | [4] | [6] | [7]

Clc1cccc(N2CCNCC2)c1
not listed: [5] | [6]
inactive: all other assays above

CC(C=O)Cc1ccc2c(c1)OCO2 (stereo not drawn)
not listed: [5] | [9]
inactive: all other assays above

O=C1OC(=O)C2C1C1(Cl)C(Cl)=C(Cl)C2(Cl)C1(Cl)Cl (stereo not drawn)
not listed: [5]
inactive: all other assays above

CCC1(c2ccccc2)C(=O)NC(=O)NC1=O
not listed: [1] | [8] | [9]
inactive: all other assays above

CCN(CC)C(=O)[C@@H]1C=C2c3cccc4[nH]cc(c34)C[C@H]2N(C)C1
not listed: [5] | [6]
inactive: all other assays above

CCC1(c2ccccc2)C(=O)N=C(O)NC1=O (stereo not drawn)
not listed: [1] | [8] | [9]
inactive: all other assays above

CC(=O)CCc1ccc2c(c1)OCO2
not listed: [5] | [9]
inactive: all other assays above

COP(N)(=S)Oc1ccccc1C(=O)OC(C)C (stereo not drawn)
not listed: [5]
inactive: all other assays above

O=[N+]([O-])c1ccc(CBr)cc1
not listed: [5]
inactive: all other assays above

CC(C)CP(=S)(S)CC(C)C
not listed: [5]
inactive: all other assays above

COC(=O)COc1ccc(Cl)cc1Cl
not listed: [1] | [8] | [9]
inactive: all other assays above

CCOP(=S)(OCC)SCSc1ccc(Cl)cc1
not listed: [5] | [10]
inactive: all other assays above

CCCCCCBr
not listed: [1] | [8] | [9]
inactive: all other assays above

CSc1ccc(C(=O)C(C)(C)N2CCOCC2)cc1
inactive: [1] | [2] | [3] | [4] | [7]

C=C(C)[C@@H]1CC=C(C=O)CC1
inactive: [1] | [2] | [3] | [4] | [10] | [7]

COc1cccc(C(=O)NN(C(=O)c2cc(C)cc(C)c2)C(C)(C)C)c1C
not listed: [1] | [8] | [9]
inactive: all other assays above

CCOC(=O)NC(=S)Nc1ccccc1NC(=S)NC(=O)OCC
not listed: [5] | [6] | [9]
inactive: all other assays above

C=CC1CC=CCC1 (stereo not drawn)
not listed: [5]
inactive: all other assays above

CC1(C)C(=O)NC(=O)NC1=O
not listed: [5] | [6]
inactive: all other assays above

CC(=O)CC(c1ccc(Cl)cc1)c1c(O)c2ccccc2oc1=O (stereo not drawn)
not listed: [5] | [6]
inactive: all other assays above

Fc1ccc(C2(Cn3cncn3)OC2c2ccccc2Cl)cc1 (stereo not drawn)
not listed: [5] | [9]
inactive: all other assays above

COC(=O)C(C)Oc1ccc(Oc2ccc(Cl)cc2Cl)cc1 (stereo not drawn)
not listed: [5] | [9]
inactive: all other assays above

CCCCP(CCCC)CCCC
not listed: [5] | [8] | [9]
inactive: all other assays above

C(CCOCC1CO1)COCC1CO1 (stereo not drawn)
not listed: [6] | [10]
inactive: all other assays above

COC(=O)C1=CCCN(C)C1
not listed: [5] | [6]
inactive: all other assays above

O=C1c2ccccc2C(=O)c2ccccc21
not listed: [5] | [8] | [9]
inactive: all other assays above

CNC(=O)Oc1ccccc1C1OCCO1
not listed: [5]
inactive: all other assays above

CCN(CC)C(C)C(=O)c1ccccc1 (stereo not drawn)
not listed: [5] | [8] | [9]
inactive: all other assays above

O=C1CN=C(c2ccccc2)c2cc([N+](=O)[O-])ccc2N1
not listed: [5]
inactive: all other assays above

COC(=O)c1c(C(F)F)nc(C(F)(F)F)c(C2=NCCS2)c1CC(C)C
not listed: [5] | [8] | [9]
inactive: all other assays above

COP(=S)(OC)Oc1c(Cl)cc(C)cc1Cl
not listed: [5] | [10]
inactive: all other assays above
